Results reported in PubChem BioAssay (NCATS).
Records with an inconclusive call do not appear. Activity calls are given as the source filed them. Calls come from the whole dose curve; as a rule, active = well fitted curve in the direction sought with a large enough effect; inconclusive = small, poorly fitted or top-dose-only effect, or another doubt; inactive = no such curve, though single readings can be large; an effect the other way counts as inactive or inconclusive.

Legend:
[1] = S16 Schwann cell viability assay (CellTiter-Glo assay) (AID 624031);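 note: native untransfected S16 rat Schwann cells; nearly all actives have a fitted effect of over 70% in size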
In short: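 Counter-screen for cytotoxicity: parental S16 rat Schwann cells lacking the PMP22 reporters, treated 24 h with compound, viability from cellular ATP by CellTiter-Glo luminescence, normalized to DMSO (0%) and no-cell wells.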

3D7 = experiment: qHTS profiling for inhibitors of Plasmodium falciparum proliferation (AID 504749); note: nearly all actives have a fitted effect of over 60% in size; note: potency is the fitted concentration of half-maximal effect; details: P. falciparum in erythrocytes, SYBR Green DNA, 72 h; series mostly up to 12.8 µM
In short: (§1)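 Quantitative HTS: compounds pinned into medium, infected erythrocytes added (0.3% parasitemia, 2.5% hematocrit), 72 h culture at 37 C under 5% CO2. Saponin/Triton lysis with SYBR Green I, overnight RT, then fluorescence read.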

AS120 = experiment: as above; details: P. falciparum in erythrocytes, SYBR Green DNA, 72 h; series mostly up to 12.8 µM
In short: as §1

CP185 = experiment: as above; details: P. falciparum in erythrocytes, SYBR Green DNA, 72 h; series mostly up to 12.8 µM
In short: as §1

CP191 = experiment: as above; details: P. falciparum in erythrocytes, SYBR Green DNA, 72 h; series mostly up to 12.8 µM
In short: as §1

CP192 = experiment: as above; details: P. falciparum in erythrocytes, SYBR Green DNA, 72 h; series mostly up to 12.8 µM
In short: as §1

CP217 = experiment: as above; details: P. falciparum in erythrocytes, SYBR Green DNA, 72 h; series mostly up to 12.8 µM
In short: as §1

CP237 = experiment: as above; details: P. falciparum in erythrocytes, SYBR Green DNA, 72 h; series mostly up to 12.8 µM
In short: as §1

CP250 = experiment: as above; details: P. falciparum in erythrocytes, SYBR Green DNA, 72 h; series mostly up to 12.8 µM
In short: as §1

CP252 = experiment: as above; details: P. falciparum in erythrocytes, SYBR Green DNA, 72 h; series mostly up to 12.8 µM
In short: as §1

CP266 = experiment: as above; details: P. falciparum in erythrocytes, SYBR Green DNA, 72 h; series mostly up to 12.8 µM
In short: as §1

CP325 = experiment: as above; details: P. falciparum in erythrocytes, SYBR Green DNA, 72 h; series mostly up to 12.8 µM
In short: as §1

CP329 = experiment: as above; details: P. falciparum in erythrocytes, SYBR Green DNA, 72 h; series mostly up to 12.8 µM
In short: as §1

DFO2036 = experiment: as above; details: P. falciparum in erythrocytes, SYBR Green DNA, 72 h; series mostly up to 12.8 µM
In short: as §1

DIV14 = experiment: as above; details: P. falciparum in erythrocytes, SYBR Green DNA, 72 h; series mostly up to 12.8 µM
In short: as §1

ECU = experiment: as above; details: P. falciparum in erythrocytes, SYBR Green DNA, 72 h; series mostly up to 12.8 µM
In short: as §1

HB3 = experiment: as above; details: P. falciparum in erythrocytes, SYBR Green DNA, 72 h; series mostly up to 12.8 µM
In short: as §1

ICS = experiment: as above; details: P. falciparum in erythrocytes, SYBR Green DNA, 72 h; series mostly up to 12.8 µM
In short: as §1

N140 = experiment: as above; details: P. falciparum in erythrocytes, SYBR Green DNA, 72 h; series mostly up to 12.8 µM
In short: as §1

PC15 = experiment: as above; details: P. falciparum in erythrocytes, SYBR Green DNA, 72 h; series mostly up to 12.8 µM
In short: as §1

Measured: Potency

CC[C@H]1NC(=O)c2cc(S(N)(=O)=O)c(Cl)cc2N1
inactive: [1] | 3D7 | AS120 | CP185 | CP191 | CP192 | CP217 | CP237 | CP250 | CP252 | CP266 | CP325 | CP329 | DFO2036 | DIV14 | ECU | HB3 | ICS | N140 | PC15

CCOC(=O)O[C@]1(C(=O)COC(=O)CC)CC[C@@H]2[C@@H]3CCC4=CC(=O)C=C[C@@]4(C)[C@H]3[C@H](O)C[C@]21C
inactive: [1] | 3D7 | AS120 | CP185 | CP191 | CP192 | CP217 | CP237 | CP250 | CP252 | CP266 | CP325 | CP329 | DFO2036 | DIV14 | ECU | HB3 | ICS | N140 | PC15

CC(C)(C)NC[C@@H](O)COc1ccccc1C1CCCC1
active: AS120 3.98 µM | CP185 3.16 µM | CP192 6.42 µM | CP217 3.16 µM | CP237 3.55 µM | CP252 3.16 µM | CP325 4.55 µM | DIV14 2.03 µM | ECU 3.55 µM | HB3 3.16 µM | ICS 1.41 µM | N140 3.16 µM | PC15 2.51 µM

OCCN1CCN(CCC=C2c3ccccc3Sc3ccc(Cl)cc32)CC1
active: CP191 3.98 µM | ICS 4.47 µM
inactive: CP266

C[C@H]1CC[C@]2(OC1)O[C@@H]1C[C@@H]3[C@@H]4CC[C@H]5C[C@@H](O)CC[C@]5(C)[C@@H]4CC(=O)[C@@]3(C)[C@H]1[C@@H]2C
inactive: [1] | 3D7 | AS120 | CP185 | CP191 | CP192 | CP217 | CP237 | CP250 | CP252 | CP266 | CP325 | CP329 | DFO2036 | DIV14 | ECU | HB3 | ICS | N140 | PC15

CCCC(=O)Nc1ccc(OC[C@@H](O)CNC(C)C)c(C(C)=O)c1
inactive: [1]

CC(C)(C)NC[C@H](O)COc1cccc2c1C[C@@H](O)[C@@H](O)C2
inactive: [1] | 3D7 | AS120 | CP185 | CP191 | CP192 | CP217 | CP237 | CP250 | CP252 | CP266 | CP325 | CP329 | DFO2036 | DIV14 | ECU | HB3 | ICS | N140 | PC15

Cc1ccc2c(c1)c1c3n2CCN[C@H]3CCC1
active: CP237 12.6 µM | DIV14 6.01 µM
inactive: 3D7 | AS120 | CP185 | CP191 | CP192 | CP217 | CP250 | CP252 | CP266 | CP325 | CP329 | DFO2036 | HB3 | N140

O=C1O[C@@H]([C@@H](O)CO)[C@@H](O)[C@H]1O
inactive: 3D7 | AS120 | CP185 | CP191 | CP192 | CP217 | CP237 | CP250 | CP252 | CP266 | CP325 | CP329 | DFO2036 | DIV14 | ECU | HB3 | ICS | N140 | PC15

Cc1ncc([N+](=O)[O-])n1C[C@H](O)CCl
inactive: [1] | 3D7 | AS120 | CP185 | CP191 | CP192 | CP217 | CP237 | CP250 | CP252 | CP266 | CP325 | CP329 | DFO2036 | DIV14 | ECU | HB3 | ICS | N140 | PC15

CO[C@H]1[C@H](O[C@H]2O[C@@H](C)[C@@H](O[C@@H]3C[C@](C)(O)[C@H](O)[C@H](C)O3)[C@@H](N(C)C)[C@@H]2O)[C@@H](CC=O)C[C@@H](C)[C@@H](O[C@H]2CC[C@H](N(C)C)[C@H](C)O2)/C=C\C=C/C[C@@H](C)OC(=O)C[C@H]1O
inactive: [1] | 3D7 | AS120 | CP191 | CP192 | CP250 | CP329 | DFO2036 | DIV14 | ECU | HB3 | N140 | PC15

C[C@H](N[C@@H](C)COc1ccccc1)[C@H](O)c1ccc(O)cc1
active: CP237 3.55 µM
inactive: [1] | 3D7 | AS120 | CP185 | CP191 | CP192 | CP217 | CP250 | CP252 | CP325 | CP329 | DFO2036 | ECU | HB3 | ICS | N140 | PC15

CN[C@H]1[C@H](O)[C@@H](O[C@@H]2[C@H](O)[C@@H](O[C@H]3OC(CN)=CC[C@H]3N)[C@@H](N)C[C@H]2N)OC[C@@]1(C)O
inactive: [1] | 3D7 | AS120 | CP185 | CP191 | CP192 | CP217 | CP237 | CP250 | CP252 | CP266 | CP325 | CP329 | DFO2036 | DIV14 | ECU | HB3 | ICS | N140 | PC15
